Bioassay records as filed in PubChem BioAssay.
Rows were chosen to be rich in hits. Some 20% of all compounds tested hit in one or more screens of this group.
Pf growth 48h – inhibits P. falciparum growth in the first generation, 48 h; P. falciparum luciferase growth in erythrocytes, 48 h; Potency, µM (series often up to 28.7 µM), for inactives: at the highest dose activity change, negative = inhibition, hits mostly inhibitors; 5.9% of 310,000 active; AID 504832; further: potency means the concentration at half of the fitted maximal effect; on the % scale 0 is the no-effect control and ±100 the full control effect
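Compounds are pin-transferred into medium, infected erythrocytes (2% hematocrit, 0.1% parasitemia final) are added, and plates sit one parasite generation at 37 C in 5% CO2. Detection reagent is then added and luminescence measured.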
Shiga inhibitor – blocks Shiga toxin action in Vero cells; Vero cells, Shiga toxin protein synthesis inhibition reporter; 9.2% of 290,000 active; inhibition, % at 38.7 µM; AID 2315; in the data active means inhibition mostly above about 28%, no sharp cut-off; inactive means mostly below about 43%; further: 0% is about no effect
HCMV antiviral – blocks human cytomegalovirus replication. AID 1259415. activity change, negative = inhibition, % at 57.5 µM. 4.5% of 410,000 active. HFF cells, HCMV-luciferase reporter, 72 h; hits give low values; in the data active means activity change below about -60%; inconclusive means no clear call, values can overlap the other calls; inactive means above about -39%; further: on the % scale 0 is the no-effect control and ±100 the full control effect
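Two compound doses tested in HFFs infected with HCMV-luciferase, MOI 1 PFU/cell, 72 h at 37C. Lysate luminescence read with OneGlo; data normalized against buffer-only and 10uM Salinomycin inhibitor controls.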
CHX counter – counter-screen hit for Shiga toxin inhibitors, cycloheximide | cell reporter, cycloheximide protein synthesis inhibition counterscreen | max response, % | 12% of 300,000 active | AID 2314; in the data active means max response mostly above about 13%, no sharp cut-off; inactive means mostly below about 14%; further: read at 38.3 µM for the half of the compounds with a filed dose; 0% is about no effect
Pf growth 96h – P. falciparum growth inhibition at 96 hour, primary screen for plastid delayed-death inhibitors; P. falciparum luciferase reporter growth, 96 h; Potency, µM (doses to about 28.7 µM), for inactives: top-dose activity change, negative = inhibition, most hits filed as inhibitors; 6.9% of 320,000 active; AID 504834; further: potency means the concentration at half of the fitted maximal effect; on the % scale 0 is the no-effect control and ±100 the full control effect
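Delayed-death screen, second-generation endpoint: infected erythrocytes, 2% hematocrit, 0.05% parasitemia final; 96 hours at 37 C, 5% CO2; luciferase detection reagent; luminescence decrease equals reduced growth.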
An asterisk follows results filed as active; ? = inconclusive; nt = no result given; + = active, no number; [ ] = remark or other dose. Unless noted, the call rests on the fitted dose curve; in most records, active means well fitted inhibition curve with a large enough effect; inconclusive means small, poorly fitted or top-dose-only effect, or another doubt; inactive means no such curve, though single readings can be large or run the other way.

SMILES	Pf growth 48h	Shiga inhibitor	HCMV antiviral	CHX counter	Pf growth 96h
COc1ccccc1C(=O)Nc1c(C(=O)Nc2ccccc2F)oc2ccccc12	nt	nt	-25	nt	nt
COc1ccc(CC(=O)Nc2ncc([N+](=O)[O-])s2)cc1OC	-4%	-8	-11	0	78%
COc1ccc(CCC(C)NC2CCCCCCC2)cc1 (centres undefined)	30%	-20	?	-3	1%
CC(C)(C)C(=O)N1CCN(c2nc3ccccc3o2)CC1	4%	27	9	16	?
COc1ccc(CNC(=O)Cc2cccs2)cc1OC	-21%[0.00184 µM]	54	55	28*	48%
COc1ccc2c(c1)c(=O)c(C(=O)c1ccc(F)cc1)cn2CC(=O)Nc1ccc2c(c1)OCO2	nt	nt	-11	nt	nt
CCOC(=O)c1sc(N)c(C(=O)OC)c1C	81%	64*	-26	33*	22%
COc1ccc2nc(N3CCCC(C(=O)NCCCN4C(C)CCCC4C)C3)sc2c1 (centres undefined)	22%	40	24	20*	21%
CCC(=O)N/C(N)=N/c1nc2ccccc2o1	81%	85*	130	61*	160%
COc1ccc(COCC(CC(C)C)N2CCN(C(=O)c3cccc(C(F)(F)F)c3)CCC2=O)cc1 (centres undefined)	10µM*	14	1	3	?
COc1ccc(/C=C2\CCn3c2nc2cc(C(=O)O)ccc2c3=O)cc1O	-7%	4	13	4	13µM*
Cc1nc(NC2=NCN(CCCN3CCOCC3)CN2)nc2c(C)cccc12	2.3µM*	6	nt	-2	-6%
Cc1cccc(NC(=O)c2ccc(F)c(S(=O)(=O)NCc3ccco3)c2)c1	0%	84*	-14	44*	?
C[C@H]1CN([C@@H](C)CO)C(=O)c2cc(-c3ccccc3F)cnc2O[C@@H]1CN(C)C(=O)NC1CCCCC1	nt	nt	4	nt	nt
Cc1ccc2c(CN(C)Cc3ccccc3)cc(=O)oc2c1C	-7%	46*	?	44*	46%
Cc1ccc(CCNC(=O)c2ccc3c(Cl)c4c(nc3c2)CCCC4)cc1	nt	nt	-24	nt	nt
COC(=O)[C@@]12CCCN1[C@H](c1ccc(-c3ccccc3)c(OC)c1)[C@H]1C(=O)N(C)C(=O)[C@H]12	nt	nt	17	nt	nt
COc1cc2c(C#N)c(N3CCc4ccccc4C3)nc(N)c2c(N)n1	8.3µM*	20	14	13	?
Cc1ccc(OCC(=O)Nc2c3c(nn2C(C)(C)C)CS(=O)(=O)C3)cc1	5%	-6	-8	-3	2%
CC(c1ccccc1C(=O)O)c1cc(F)cc2ccccc12 (centres undefined)	nt	nt	17	nt	nt
CSc1nnc(-c2ccccc2Cl)o1	nt	88*	-3	29*	-13%
O=C(CNS(=O)(=O)c1ccccc1)N1CCc2ccccc2C1	42%	nt	38	35*	7%
COc1ccccc1C(=O)C1CCCN(C(=O)c2cccc(-n3cccn3)c2)C1 (centres undefined)	-20%	-3	?	1	11%
Cc1ccc2c(c1)c(=O)c(C(=O)c1ccc3c(c1)OCO3)cn2Cc1ccc(Cl)cc1	nt	nt	-25	nt	nt
COc1ccc(OC)c(/C=N/NC(=O)CNC(=O)c2ccc(S(=O)(=O)N3CCCC3)cc2)c1	27%	-8	86	-2	4.1µM*
SMILES	Pf growth 48h	Shiga inhibitor	HCMV antiviral	CHX counter	Pf growth 96h
Cc1ccc(C(=O)NCCNS(C)(=O)=O)cc1	40%	45	61	14	?
CCc1ccc(N2C(=O)NC(=O)/C(=C\C=C\c3ccco3)C2=O)cc1	20%	18	-77*	22*	-1%
COc1ccc(-c2cn3cccnc3n2)cc1NC(=O)C(C)Oc1ccccc1 (centres undefined)	13µM*	36	-24	12	8%
N=c1c2ccccc2nnn1-c1ccc(C(F)(F)F)cc1	0.29µM*	76*	?	40*	?
CCOC(=O)/C(=C/c1ccc(OC(F)F)cc1)C1=Nn2c(nnc2-c2ccc(Cl)cc2)SC1	nt	nt	-98*	nt	nt
CCCNc1c(NS(=O)(=O)c2c(F)c(F)c(F)c(F)c2F)c(=O)oc2ccccc12	-7%	30	-16	28	53%
O=C(Nc1cccc(S(=O)(=O)NC2=NCCC2)c1)C1CC(=O)N(c2ccc3c(c2)OCCO3)C1 (centres undefined)	-28%	17	-31	11	1%
COc1ccc(C2CC(c3ccccc3)=NN2c2ccc(/C=N/NC(=O)c3ccncc3)cc2)cc1 (centres undefined)	?	28*	9	14*	?
CS(=O)(=O)c1ccc(NCC2CCCO2)c([N+](=O)[O-])c1 (centres undefined)	0%	-4	25	-3	?
